# Experimental data taken from PubChem BioAssay (EPA / NIEHS).
# Activity calls are given as the source filed them. Rule for the calls: active = hit-call score of the fitted dose curve at least 0.9, where 1 is the maximum; inactive = score below 0.9.
# What was measured:
# [1] = UKN5_HCS_SBAD2_neurite_outgrowth: University of Konstanz (UKN) Leist Lab Neurite Outgrowth Assay in human iPSC-derived immature Dorsal Root Ganglia Neurons (UKN5) (AID 2284070); conditions: actives raise or lower the signal
# Summary of the method: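 Human iPSC-derived immature DRG neurons (SBAD2) on Matrigel with CHIR99021 (1.5 uM), SU5402 (5 uM), DAPT (5 uM); compounds added 1 h post-seeding for 24 h. Calcein-AM neurite area imaged; bidirectional fit vs DMSO.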
# [2] = UKN4_HCS_LUHMES_neurite_outgrowth: University of Konstanz (UKN) Leist Lab Neurite Outgrowth Assay in human LUHMES cells (UKN4) (AID 2284206); conditions: actives raise or lower the signal
# Procedure: UKN4_HCS_LUHMES is a cell-based, multiplexed-readout assay screening for neurite outgrowth and cell viability that uses LUHMES, a human central nervous system cell line, with measurements taken at […] after chemical dosing in a microplate: 96-well plate. UKN4, also referred to as NeuriTox, is an assay that uses LUHMES neuronal precursors as a model of dopaminergic neuronal differentiation. Following a 2-day differentiation period, cells are exposed to chemicals for 24 hr and neurite area is evaluated as a marker of neurite outgrowth using high-content imaging of cells stained with calcein AM. Cell viability is assessed using stain Hoechst H-33342.UKN4_HCS_LUHMES_neurite_outgrowth is an assay component measured from the UKN4_HCS_LHUMES assay. It is designed to make measurements of neurite outgrowth, a form of morphology reporter, as detected with Fluorescence intensity signals by HCS Fluorescent Imaging.The assay endpoint UKN4_HCS_LUHMES_neurite_outgrowth was analyzed with bidirectional fitting relative to DMSO as the negative control and baseline of activity. Using a type of morphology reporter, gain or loss-of-signal activity can be used to understand developmental effects. To generalize the intended target to other relatable targets, this assay endpoint is annotated to the neurodevelopment intended target family, where the subfamily is neurite outgrowth. […]
smiles,measurement,setting,value
CCC[CH2][Sn]([Cl])([CH2]CCC)[CH2]CCC,AC50,[1],109 nM (active)
same,AC50,[2],119 nM (active)
